An excerpt weighted towards active compounds, which were near 5.4% of everything screened.
IMPase Li inh: IMPase inhibition in cells with lithium potentiation; CHO-M1 cells, IP1 TR-FRET (IP-One), carbachol + lithium; Potency, µM (highest dose often 59.4 µM), actives largely listed as inhibitors; 210,000 tested, 0.35% active;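 also: IP1 builds up when IMPase is blocked and the TR-FRET signal falls; nearly all actives have a fitted effect of over 50% in size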
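CHO-M1, 2000 cells/well, 16–30 h culture; cpd + low Li+, 30 min 37C; lysis with d2-IP1/Eu-anti-IP1 Ab, 10 min RT; TR-FRET 665/620 ratio and 620 channel; AC50 via Hill.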
ALOX12 inhib: inhibitors of human 12-lipoxygenase (ALOX12); purified 12-hLO, xylenol orange hydroperoxide absorbance; Potency, µM (doses to about 57.1 µM), hits mostly inhibitors; 150,000 tested, 0.12% active; AID 1452; also: nearly all actives have a fitted effect of over 55% in size
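Xylenol orange chromogenic assay: hydroperoxide from 12hLO oxidises Fe(II), giving red-shifted Fe(III)-XO absorbance. Conditions: 150 nM enzyme, 40 uM arachidonic acid, 25 mM Hepes pH 7.0, 0.01% Triton X-100, 30 min, room temperature.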
IMPase inh: cell-permeable inhibitors of inositol monophosphatase (IMPase) | inhibition (IP1 accumulation), % at 46.1 µM | 120,000 tested, under 10 active | CHO-M1 cells, IP1 accumulation, HTRF TR-FRET ratio | P97697; active = well fitted curve in the direction sought with a large enough effect in the signal ratio, not every such curve was filed as active; inconclusive = small, poorly fitted or top-dose-only effect, or a change in a side signal; inactive = no such curve, though single readings can be large or run the other way; the % refers to the signal ratio;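 also: cells stimulated with carbachol in lithium chloride buffer; higher means more IMPase inhibition seen as more IP1 and lower FRET ratio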
Target sequence (P97697 whole entry, looked up): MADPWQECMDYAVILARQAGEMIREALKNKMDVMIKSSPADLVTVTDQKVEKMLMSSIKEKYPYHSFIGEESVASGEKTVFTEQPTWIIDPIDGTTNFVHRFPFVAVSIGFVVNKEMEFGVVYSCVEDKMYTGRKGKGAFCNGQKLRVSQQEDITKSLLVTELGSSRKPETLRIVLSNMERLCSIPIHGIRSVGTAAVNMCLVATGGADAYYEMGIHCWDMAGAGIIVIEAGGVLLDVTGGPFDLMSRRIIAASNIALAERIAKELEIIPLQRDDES
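CHO-M1, 2000 cells/well, cultured 16–30 h; cpd up to 46 uM; carbachol (50 uM solution, stimulation buffer w/ 50 mM LiCl, pH 7.4), 30 min 37C; IP-One TR-FRET, 10 min RT; Ex 320/Em 665, 620; Hill-fit AC50.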
HPGD inh: blocks human HPGD enzyme activity. P15428. purified HPGD, NADH fluorescence kinetic, PGE2 substrate. Potency, µM, hits mostly inhibitors. 150,000 tested, 4.3% active; active = well fitted inhibition curve with a large enough effect, not every such curve was filed as active; inconclusive = small, poorly fitted or top-dose-only effect, or another doubt; inactive = no such curve, though single readings can be large or run the other way
Target sequence (P15428 whole entry, looked up): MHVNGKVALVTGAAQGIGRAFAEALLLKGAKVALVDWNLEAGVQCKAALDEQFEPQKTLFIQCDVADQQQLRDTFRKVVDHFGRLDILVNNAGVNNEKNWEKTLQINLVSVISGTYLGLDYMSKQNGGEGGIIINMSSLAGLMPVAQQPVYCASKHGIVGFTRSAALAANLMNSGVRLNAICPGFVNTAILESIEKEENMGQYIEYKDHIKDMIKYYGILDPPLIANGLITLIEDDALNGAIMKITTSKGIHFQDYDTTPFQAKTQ
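20 nM HPGD preincubated 15 min at room temperature with compound in 50 mM Tris-HCl pH 8, 0.01% Tween 20. Started with 1 mM NAD+ and 30 uM prostaglandin E2; NADH fluorescence (360/450 nm) read 5 times over 30-s intervals, last minus first.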
PNC assembly inh: blocks assembly of the perinucleolar compartment; activity change (PNC), negative = inhibition, % at 10 µM; 140,000 tested, 3.1% active; PC3M PTB-GFP, PNC prevalence imaging, 16 h; active compounds read low; AID 2417;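 active = readout at or below -70, meaning at least 70% loss of cells showing the perinucleolar compartment, a nuclear body marking cancer cells; inconclusive = readout between -30 and a set limit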
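Read-out is percentage of cells bearing a perinucleolar compartment, from automated 20x imaging of fixed, Hoechst-stained PC3M PTB-GFP cells. Cells were seeded 4 h, then exposed 16 h to compound (23 nl of library stock) in duplicate plates.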
ALOX15B inhib: 15-hLO-2 (ALOX15B) enzyme inhibition. 110,000 tested, 0.56% active. purified 15hLO-2, xylenol orange hydroperoxide absorbance. AID 881. Potency, µM (series often up to 57.1 µM), actives largely listed as inhibitors; also: nearly all actives have a fitted effect of over 60% in size
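Purified human 15hLO-2 (50 nM) preincubated 15 min with compound, then 45 uM arachidonic acid for 90 min at RT in 25 mM Hepes pH 7.5, 0.01% Triton X-100. Hydroperoxide detected by Fe-xylenol orange; 573/405 nm absorbance ratio.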
A number is an active result; i = inactive; ? = inconclusive; nt = no result given; [ ] = dose if it differs, or a comment. Unless noted, calls follow the shape of the dose curve; as a rule, active = well fitted curve in the direction sought with a large enough effect; inconclusive = small, poorly fitted or top-dose-only effect, or another doubt; inactive = no such curve, though single readings can be large; an effect the other way counts as inactive or inconclusive.

SMILES	IMPase Li inh	ALOX12 inhib	IMPase inh	HPGD inh	PNC assembly inh	ALOX15B inhib
Cc1nn(-c2ccccc2)c(Cl)c1/C=C1\SC(=S)NC1=O	i	i	i	16µM	?	?
S=c1[nH]c2cc(Cl)ccc2s1	i	i	i	28µM	i	?
COc1cc(/C=N/n2cnnc2)ccc1OC(=O)c1ccco1	i	nt	nt	nt	nt	nt
CC(=C/c1ccccc1)/C=N/Nc1nc(N2CCCCC2)nc(N2CCCCC2)n1	i	i	nt	i	i	nt
Cc1ccc(NS(=O)(=O)c2ccc(C(=O)NCC3CCCO3)cc2)cc1 (stereo not given)	i	nt	nt	nt	nt	nt
COc1ccccc1N1CCN(/N=C/c2c(C)nn(-c3ccccc3)c2C)CC1	i	i	i	i	-84.3	i
O=C(C1Cc2ccccc2O1)N1CCCCC1 (stereo not given)	i	i	i	25µM	i	i
CC(C)(CO[C@H]1C[C@H]2CC[C@@]1(C)C2(C)C)[N+](=O)[O-]	i	i[11.4 µM]	nt	i	nt	i[11.4 µM]
O[C@@H](c1cc(-c2ccc(Cl)cc2)nc2ccccc12)[C@@H]1CCCCN1	nt	i[11.4 µM]	nt	nt	nt	i[11.4 µM]
O=C(O)[C@H]1CCCC[C@@H]1C(=O)Nc1nc2ccccc2[nH]1	i	i[11.4 µM]	nt	i	nt	i[11.4 µM]
Cc1cc(Br)ccc1NC(=O)C(Cc1ccccc1)NS(=O)(=O)c1ccc(Br)s1 (stereo not given)	nt	nt	i	nt	nt	nt
COCCCNc1nc(=S)[nH]c2cc(OC)c(OC)cc12	i	i	i	14.1µM	i	i
COc1ccc(NC(=O)/C(C#N)=C\c2cc(C)n(-c3ccc4c(c3)OCO4)c2C)cc1	i	i	nt	i	-123.8	nt
Cc1sc(NC(=O)c2ccccc2)c(C(=O)c2ccccc2)c1C	i	i	nt	3.5µM	i	nt
CC(C)[C@@H](CC(=O)N[C@@H]1CCNC[C@H]1C(=O)N[C@H](CC(=O)N[C@@H](CCC(=O)O)CC(=O)O)Cc1ccccc1)NC(=O)C[C@H](Cc1c[nH]c2ccccc12)NC(=O)[C@@H]1CCCC[C@H]1N	i	i	nt	i	nt	nt
COc1ccc(C(=O)NCCc2nc3ccccc3[nH]2)cc1	nt	nt	i	nt	nt	nt
O=C(NCC(F)(F)F)Nc1cccnc1	i	i	i	i	-100	nt
Cc1c(N2C(=O)C(=O)/C(=C(/O)c3ccc(Br)cc3)C2c2cccnc2)c(=O)n(-c2ccccc2)n1C (stereo not given)	8.9µM	nt	nt	nt	nt	nt
Cc1ccccc1-c1cc(Nc2ccc(F)cc2)ncn1	i	i	nt	14.1µM	nt	i
CCN(CC)C(=O)c1sc(NC(=O)c2ccncc2)c(C(=O)OC)c1C	i	i	nt	22µM	?	nt
CCc1n[nH]c(=S)n1/N=C/c1ccc(N(CC)CC)cc1	i	nt	nt	nt	nt	nt
Cc1cc2cc(CCNS(=O)(=O)c3ccc(Br)cc3)c(=O)[nH]c2cc1C	nt	nt	i	nt	nt	nt
CC(Oc1ccccc1)C(=O)NC1CCN(Cc2ccccc2)CC1 (stereo not given)	i	i	i	i	-84	i
O=C(NCCCN1CCN(c2ccccc2)CC1)c1nnc(Cc2c(F)cccc2Cl)o1	nt	nt	i	nt	nt	nt
c1ccc(CN2CCN(c3nc4ccccc4n4cnnc34)CC2)cc1	i	i	i	14µM	i	i
SMILES	IMPase Li inh	ALOX12 inhib	IMPase inh	HPGD inh	PNC assembly inh	ALOX15B inhib
O=C(NCc1ccccn1)Nc1cccc(NC(=O)NCc2ccccn2)c1	i	i	i	i	i	i
BrC(/C=N/Nc1nc(N2CCOCC2)nc(N2CCOCC2)n1)=C/c1ccccc1	i	i	i	16µM	-96	i
CCOC(=O)c1c(NC(=O)CSc2nnc(-c3cccc(C)c3)n2CC)sc(C(C)=O)c1C	i	i	i	15.8µM	i	i
Cc1[nH]c(=S)sc1Cc1ccc(Cl)c(Cl)c1	i	?	nt	16µM	i	nt
CC(C)CNC(=O)CC(=O)NN=C1CCCC1	i	i	nt	i	-113	nt
Cn1c(=O)c2c(ncn2CCCc2ccccc2)n(C)c1=O	i	i	i	i	-89	i
CC(C)(C)CC(C)(C)c1ccc(OCCO)cc1	i	i	nt	i	nt	i
S=C(c1ccc(-c2cc(Cl)ccc2Cl)o1)N1CCOCC1	i	?	i	28µM	i	?
Cc1ccc(-n2c(N)c(C(=O)N3CCN(C)CC3)sc2=S)cc1	i	i	i	11.2µM	?	i
C=C/C(C)=C/[C@]1(C)SC(=O)C(C)=C1O	nt	i	i	nt	nt	i
CC(=O)Nc1nc(C)c(-c2csc(Nc3cccc([N+](=O)[O-])c3)n2)s1	i	i	i	i	i	i
Nc1c(Cl)cc(Cl)cc1Cl	i	i	nt	i	nt	i
CC[C@H](C)N(C)C(=O)c1cc2ccccc2c(-c2ccccc2Cl)n1	i	i	i	i	nt	i
Cc1ccc2oc(-c3ccccc3)c(C(=O)O)c(=O)c2c1	i	i	i	14µM	i	i
c1ccc(-c2cc3c(N4CCOCC4)ncnc3s2)cc1	i	i	i	?	-97	i
CCOC(=O)C1=C(C)NC(=O)NC1c1ccc(OCC(N)=O)cc1 (stereo not given)	i	i	i	i	-100	nt
CC(=O)C1(C)CC2=C(CCCC2(C)C)CC1C (stereo not given)	i	i	nt	i	nt	i
COc1cc([C@@H]2Oc3cc([C@H]4Oc5cc(O)cc(O)c5C(=O)[C@H]4O)ccc3O[C@H]2CO)ccc1O	i	?	i	35.5µM	nt	i
O=C(c1cc(-c2cccc(O)c2)on1)N1CCCCC1	i	i	i	4.5µM	?	i
CC(=O)Nc1nonc1-c1nc2ccccc2n1Cc1nnc(C)o1	i	i	i	?	-87	i
Cc1c(Cl)c(-c2n[nH]c(=S)n2-c2ccc(F)cc2)nn1C	11µM	i	?	i	i	i
COc1ccc(OC)c(C2=NOC(C(=O)NCC3CCCO3)C2)c1 (stereo not given)	i	i	i	?	i	i
O=C1CC(c2ccccc2)CCc2sccc2N1 (stereo not given)	i	i	i	25µM	i	i
COCCNC(=O)c1ccc(NC(C)=O)cc1	i	i	i	20µM	i	i
Cc1ccc(/C=N/NC(=O)c2csc(C)c2)o1	i	i	i	i	?	nt
SMILES	IMPase Li inh	ALOX12 inhib	IMPase inh	HPGD inh	PNC assembly inh	ALOX15B inhib
CCOc1cc(CNc2ccc3c(c2)OCCO3)cc(Br)c1OC	i	i	i	i	?	i
Cc1ccccc1OCC(=O)N(Cc1ccc(C(C)C)cc1)C1CCS(=O)(=O)C1 (stereo not given)	nt	nt	i	nt	nt	nt
CCOC(=O)c1cnc(SCc2cccc3ccccc23)nc1N	i	i	i	28µM	i	i
O=C(OCc1cc(=O)n2c(n1)sc1ccccc12)c1ccc(O)cc1	i	i	nt	14µM	i	nt
CC(=O)Nc1ccc2c(c1)C(=Nc1ccc(C(=O)O)cc1)c1ccccc1-2	i	i[11.4 µM]	nt	i	nt	i[11.4 µM]
N#CCCn1c(=O)c(-c2ccc(Cl)cc2)nc2cnc(N3CCNCC3)nc21	i	nt	nt	nt	nt	i
NC(=O)C1CCN(C(=O)CSc2nc3ccccc3o2)CC1	i	i	i	i	-128	i

Screening results deposited in PubChem by National Center for Advancing Translational Sciences (NCATS).
